Source: PubChem BioAssay (Tox21)
Values joined by “and” are separate entries in the source; they are usually repeats but may differ in a detail not shown here. Identical values can stand only once. Results filed as inconclusive are left out. The source holds several records for some structures; these can differ, active in one and inactive in another. Active and inactive are the calls of the source. The call rests on the fitted dose curve; in most records, active means well fitted curve in the direction sought with a large enough effect in the repeat runs; inconclusive means weak or mixed curves; inactive means no such curve, though single readings can be large; an effect the other way counts as inactive or inconclusive.

Tests used:
[1] = A CellTox Green Cytotoxicity Assay to monitor cytotoxicity in HEK293 cells - 40 hour (AID 1224871); further: nearly all actives have a fitted effect of over 45% in size; further: potency means the concentration at half of the fitted maximal effect
In short: (§1)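 Homogeneous no-lysis format: HEK293 cell suspension mixed with CellTox Green reagent, seeded, incubated 5 h at 37 C/5% CO2, then dosed by pintool with compound in DMSO.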

[2] = qHTS RealTime-Glo MT Cell Viability Assay in HEK293 cells - 16 hour (AID 1224872); further: nearly all actives have a fitted effect of over 50% in size; further: potency means the concentration at half of the fitted maximal effect; on activity change, negative = cytotoxicity: top concentration of the series differs between compounds
In short: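 Assay medium contained NanoLuc luciferase plus cell-permeant prosubstrate, added with HEK293 cells at 600 cells/well. After 5 h at 37 C/5% CO2 compounds were added; plates stayed at 37 C for 40 h with serial luminescence reads.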

[3] = qHTS RealTime-Glo MT Cell Viability Assay in HepG2 cells - 8 hour (AID 1224873); further: nearly all actives have a fitted effect of over 55% in size; further: potency means the concentration at half of the fitted maximal effect
In short: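 HepG2 cells (600/well) mixed with RealTime-Glo MT reagent, settled 5 h at 37 C/5% CO2 before compound addition. Nonlytic NanoLuc luminescence from viable-cell prosubstrate reduction read repeatedly during 40 h treatment at 37 C.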

[4] = qHTS RealTime-Glo MT Cell Viability Assay in HEK293 cells - 40 hour (AID 1224874); settings: RealTime-Glo luminescence; max response: stronger effect = lower value; further: nearly all actives have a fitted effect of over 50% in size; further: potency means the concentration at half of the fitted maximal effect
In short: (§2)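 Measured as luminescence from the same continuously cultured HEK293 wells at successive time points (0, 8, 16, 24, 32, 40 h) after compound addition. Reagent present from seeding; dosing at 5 h; incubation 37 C.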

[5] = A CellTox Green Cytotoxicity Assay to monitor cytotoxicity in HEK293 cells - 24 hour (AID 1224875); further: nearly all actives have a fitted effect of over 45% in size; further: potency means the concentration at half of the fitted maximal effect; on activity change: series mostly up to about 77 µM
In short: as §1

[6] = A CellTox Green Cytotoxicity Assay to monitor cytotoxicity in HepG2 cells - 16 hour (AID 1224876); further: nearly all actives have a fitted effect of over 45% in size; further: potency means the concentration at half of the fitted maximal effect
In short: (§3)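 Fluorescent DNA-binding dye, 600 HepG2 cells/well, 5 h preincubation then compound in DMSO; same plates read at 0–40 h, 37 C.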

[7] = qHTS RealTime-Glo MT Cell Viability Assay in HepG2 cells - 32 hour (AID 1224877); further: nearly all actives have a fitted effect of over 55% in size; further: potency means the concentration at half of the fitted maximal effect
In short: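 qHTS, HepG2, 600 cells/well, RealTime-Glo (NanoLuc + prosubstrate) added with cells; 5 h preincubation; DMSO compound addition; 37 C; luminescence at 0/8/16/24/32/40 h.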

[8] = A CellTox Green Cytotoxicity Assay to monitor cytotoxicity in HepG2 cells - 24 hour (AID 1224878); further: nearly all actives have a fitted effect of over 45% in size; further: potency means the concentration at half of the fitted maximal effect
In short: as §3

[9] = A CellTox Green Cytotoxicity Assay to monitor cytotoxicity in HepG2 cells - 40 hour (AID 1224879); further: nearly all actives have a fitted effect of over 40% in size; further: potency means the concentration at half of the fitted maximal effect
In short: as §3

[10] = qHTS RealTime-Glo MT Cell Viability Assay in HEK293 cells - 0 hour (AID 1224880)
In short: as §2
On the % scale 0 is the no-effect control and ±100 the full control effect.

N#CSCc1ccccc1
inactive: Potency [1] | Potency [2] | Potency [3] | max response [4] -24.3% | Potency [5] | Potency [6] | Potency [7] | Potency [8] | Potency [9]

CC(=O)[O][Pb]([c]1ccccc1)([c]1ccccc1)[c]1ccccc1
active: Potency [1] 2450 nM | Potency [2] 490 nM | Potency [3] 3.47 µM | Potency [4] 389 nM | Potency [5] 3.89 µM | Potency [6] 1.95 µM | Potency [7] 977 nM | Potency [8] 1.38 µM | Potency [9] 977 nM

CCC1(CC)C(=O)N=C(O)NC1=O
inactive: Potency [1] | Potency [2] | Potency [3] | max response [4] -0.914% | Potency [5] | Potency [6] | Potency [7] | Potency [8] | Potency [9] | Potency [10]

O=C1C2(Cl)C3(Cl)C4(Cl)C(Cl)(Cl)C5(Cl)C3(Cl)C1(Cl)C5(Cl)C24Cl (configuration not stated)
inactive: Potency [10]
active: Potency [1] 42.9 µM and 52.6 µM | Potency [2] 21.5 µM and 41.8 µM | Potency [3] 42.9 µM and 46.9 µM | Potency [4] 13.6 µM and 37.3 µM | Potency [5] 38.3 µM and 52.6 µM | Potency [6] 24.1 µM and 41.8 µM | Potency [7] 48.2 µM and 46.9 µM | Potency [8] 48.2 µM and 41.8 µM | Potency [9] 21.5 µM and 37.3 µM

O=C(O)[C@H](O)[C@@H](O)C(=O)O
inactive: Potency [1] | Potency [2] | Potency [3] | max response [4] 5.57% | Potency [5] | Potency [6] | Potency [7] | Potency [8] | Potency [9] | Potency [10]

CNC(=O)Oc1cc(C)cc(C(C)C)c1
inactive: Potency [1] | Potency [2] | Potency [3] | max response [4] 5.9% | Potency [5] | Potency [6] | Potency [7] | Potency [8] | Potency [9]

CN1C2CCC(C)(C)C1CC(OC(=O)C(O)(c1cccs1)c1cccs1)C2 (configuration not stated)
inactive: Potency [1] | Potency [2] | Potency [3] | max response [4] -25.3% | Potency [5] | Potency [6] | Potency [7] | Potency [8] | Potency [9] | Potency [10]

BrCCCBr
inactive: Potency [1] | Potency [2] | Potency [3] | max response [4] 6.85% | Potency [5] | Potency [6] | Potency [7] | Potency [8] | Potency [9] | Potency [10]

N#Cc1ccc(N(CC(N)=O)CC(F)(F)F)cc1C(F)(F)F
inactive: Potency [1] | Potency [2] | Potency [3] | max response [4] 0.171% | Potency [5] | Potency [6] | Potency [7] | Potency [8] | Potency [9] | Potency [10]

O=S1OCC2C(CO1)C1(Cl)C(Cl)=C(Cl)C2(Cl)C1(Cl)Cl (configuration not stated)
inactive and 54.9 µM (active): Potency [7]
inactive: Potency [10]
active: Potency [1] 49 µM and 54.9 µM | Potency [2] 19.5 µM and 38.9 µM | Potency [3] 48.9 µM | Potency [4] 21.9 µM and 38.9 µM | Potency [5] 55 µM and 54.9 µM | Potency [6] 48.9 µM | Potency [8] 48.9 µM | Potency [9] 54900 nM

Cc1cnc2c(C(=O)O)c(Cl)ccc2c1
inactive: Potency [1] | Potency [2] | Potency [3] | max response [4] 3.08% | Potency [5] | Potency [6] | Potency [7] | Potency [8] | Potency [9] | Potency [10]

Nc1cc(Cl)ccc1Cl
inactive: Potency [1] | Potency [2] | Potency [3] | max response [4] 22.7% | Potency [5] | Potency [6] | Potency [7] | Potency [8] | Potency [9] | Potency [10]

Cc1c([N+](=O)[O-])c(C)c([N+](=O)[O-])c(C(C)(C)C)c1[N+](=O)[O-]
inactive: Potency [1] | Potency [2] | Potency [3] | max response [4] -20% | Potency [5] | Potency [6] | Potency [7] | Potency [8] | Potency [9]

[F][Sn]([c]1ccccc1)([c]1ccccc1)[c]1ccccc1
active: Potency [1] 1550 nM | Potency [2] 549 nM | Potency [3] 1.74 µM | Potency [4] 436 nM | Potency [5] 3.47 µM | Potency [6] 1.74 µM | Potency [7] 347 nM | Potency [8] 2.19 µM | Potency [9] 692 nM

CCC[CH2][Sn]([CH2]CCC)([O]C(C)=O)[O]C(C)=O
active: Potency [1] 278 nM | Potency [2] 87.9 nM | Potency [4] 69.8 nM | Potency [5] 1.24 µM | Potency [6] 1.24 µM | Potency [7] 221 nM | Potency [8] 0.312 µM | Potency [9] 248 nM
inactive: Potency [3] | Potency [10]

COCCC#N
inactive: Potency [1] | Potency [2] | Potency [3] | max response [4] 7.47% | Potency [5] | Potency [6] | Potency [7] | Potency [8] | Potency [9] | Potency [10]

C=CC(=O)[O][Sn]([CH2]CCC)([CH2]CCC)[CH2]CCC
active: Potency [1] 871 nM | Potency [2] 549 nM | Potency [3] 0.977 µM | Potency [4] 389 nM | Potency [5] 7.76 µM | Potency [6] 0.616 µM | Potency [7] 389 nM | Potency [8] 0.692 µM | Potency [9] 549 nM

Cc1nn(-c2cc(NS(C)(=O)=O)c(Cl)cc2Cl)c(=O)n1C(F)F
inactive: Potency [1] | Potency [2] | Potency [3] | max response [4] 1.81% | Potency [5] | Potency [6] | Potency [7] | Potency [8] | Potency [9]

CC(=O)[O-].CC(=O)[O-].CC(=O)[O-].[Cr+3]
inactive: Potency [1] | Potency [2] | Potency [3] | max response [4] -0.681% | Potency [5] | Potency [6] | Potency [7] | Potency [8] | Potency [9]

CC(=O)[O-].CC(=O)[O-].O.O.[Zn+2]
inactive: Potency [1] | Potency [2] | Potency [3] | max response [4] -2.4% | Potency [5] | Potency [6] | Potency [7] | Potency [8] | Potency [9]

CC[C@H](C)[C@H]1O[C@]2(C=C[C@@H]1C)C[C@@H]1C[C@@H](C/C=C(\C)[C@@H](O[C@H]3C[C@H](OC)[C@@H](O[C@H]4C[C@H](OC)[C@@H](NC)[C@H](C)O4)[C@H](C)O3)[C@@H](C)/C=C/C=C3\CO[C@@H]4[C@H](O)C(C)=C[C@@H](C(=O)O1)[C@]34O)O2
active: Potency [1] 11000 nM | Potency [2] 6920 nM | Potency [3] 15.5 µM | Potency [4] 4360 nM | Potency [5] 13.8 µM | Potency [6] 15.5 µM | Potency [7] 9770 nM | Potency [8] 11 µM | Potency [9] 9770 nM
inactive: Potency [10]

CCC[CH2][Sn]([CH2]CCC)([CH2]CCC)[O][Sn]([CH2]CCC)([CH2]CCC)[CH2]CCC
active: Potency [1] 302 nM | Potency [2] 214 nM | Potency [3] 0.956 µM | Potency [4] 151 nM | Potency [5] 0.427 µM | Potency [6] 0.603 µM | Potency [7] 537 nM | Potency [8] 0.537 µM | Potency [9] 537 nM

C=C(C)C(=O)[O][Sn]([CH2]CCC)([CH2]CCC)[CH2]CCC
inactive: Potency [10]
active: Potency [1] 436 nM | Potency [2] 389 nM | Potency [3] 0.616 µM | Potency [4] 245 nM | Potency [5] 2.19 µM | Potency [6] 0.49 µM | Potency [7] 245 nM | Potency [8] 0.616 µM | Potency [9] 389 nM

CC(C)=CC1C(C(=O)OC(C#N)c2cccc(Oc3ccccc3)c2)C1(C)C (configuration not stated)
inactive: Potency [1] | Potency [2] | Potency [3] | max response [4] -3.44% | Potency [5] | Potency [6] | Potency [7] | Potency [8] | Potency [9]

CC(=O)[O-].CC(=O)[O-].CC(=O)[O-].[Sb+3]
inactive: cytotoxicity increase [1] 2.55% [at 2.72 µM] | activity change, negative = cytotoxicity [2] 1.77% [at 2.72 µM] | viability change, negative = cytotoxic [3] -4.57% [at 2.72 µM] | max response [4] 11.6% | activity change [5] 1.85% [at 2.72 µM, stronger effect = higher value] | cytotoxicity increase [6] -16% [at 2.72 µM] | activity change, negative = cytotoxic [7] 8.41% [at 2.72 µM] | cytotoxicity [8] -19.2% [at 2.72 µM] | cytotoxicity increase [9] -22.4% [at 2.72 µM] | activity change, negative = cytotoxicity [10] -11.8% [at 2.72 µM]

ClC(Cl)C(Cl)(Cl)Cl
inactive: Potency [1] | Potency [2] | Potency [3] | max response [4] 0.191% | Potency [5] | Potency [6] | Potency [7] | Potency [8] | Potency [9]

CCOP(=O)(Sc1ccccc1)Sc1ccccc1
inactive: Potency [1] | Potency [2] | Potency [3] | max response [4] -12.3% | Potency [5] | Potency [6] | Potency [7] | Potency [8] | Potency [9]

CCCCn1cc[n+](C)c1.[Cl][Fe-]([Cl])([Cl])[Cl]
inactive: Potency [1] | Potency [2] | Potency [3] | max response [4] 2.18% | Potency [5] | Potency [6] | Potency [7] | Potency [8] | Potency [9] | Potency [10]

Cc1cc2c3c(c1)C(c1ccccc1)=N[C@@H](NC(=O)c1ccncc1)C(=O)N3CC2
inactive: Potency [1] | Potency [2] | Potency [3] | max response [4] -16.5% | Potency [5] | Potency [6] | Potency [7] | Potency [8] | Potency [9] | Potency [10]

CCCCCON=O
inactive: Potency [1] | Potency [2] | Potency [3] | max response [4] 1.89% | Potency [5] | Potency [6] | Potency [7] | Potency [8] | Potency [9] | Potency [10]

O=c1[nH]c(Cl)c(Cl)cc1Cl
inactive: Potency [1] | Potency [2] | Potency [3] | max response [4] 0.811% | Potency [5] | Potency [6] | Potency [7] | Potency [8] | Potency [9] | Potency [10]

CN1[C@@H]2CC[C@H]1CC(O)C2 (some centres not stated)
inactive: Potency [1] | Potency [2] | Potency [3] | max response [4] 15.4% | Potency [5] | Potency [6] | Potency [7] | Potency [8] | Potency [9] | Potency [10]
